# The whole screen tested about 16,000 compounds, of which about 5,800 (36%) were called active. Another 23% or so got no clear call; they are omitted. The list shows a part of the results. Unmarked numbers belong to inactive results. Calls follow the shape of the dose curve; as a rule, active = well fitted curve in the direction sought with a large enough effect; inconclusive = small, poorly fitted or top-dose-only effect, or effect the other way; inactive = no such curve, though single readings can be large or run the other way.
# Molecular target: Cytochrome P450 2C19 (Homo sapiens) (UniProt P33261)
# Experiment: Cytochrome panel assay with activity outcomes
# Settings: recombinant CYP, pro-luciferin dealkylation, luminescence, p450-cyp2c19; series mostly up to 57.1 µM; activity, negative = inhibition: at the top concentration
# % is scaled to controls: 0 for no effect and ±100 for the full control effect.
# Cytochrome P450 2C19 (Homo sapiens), sequence (P33261 whole entry, looked up): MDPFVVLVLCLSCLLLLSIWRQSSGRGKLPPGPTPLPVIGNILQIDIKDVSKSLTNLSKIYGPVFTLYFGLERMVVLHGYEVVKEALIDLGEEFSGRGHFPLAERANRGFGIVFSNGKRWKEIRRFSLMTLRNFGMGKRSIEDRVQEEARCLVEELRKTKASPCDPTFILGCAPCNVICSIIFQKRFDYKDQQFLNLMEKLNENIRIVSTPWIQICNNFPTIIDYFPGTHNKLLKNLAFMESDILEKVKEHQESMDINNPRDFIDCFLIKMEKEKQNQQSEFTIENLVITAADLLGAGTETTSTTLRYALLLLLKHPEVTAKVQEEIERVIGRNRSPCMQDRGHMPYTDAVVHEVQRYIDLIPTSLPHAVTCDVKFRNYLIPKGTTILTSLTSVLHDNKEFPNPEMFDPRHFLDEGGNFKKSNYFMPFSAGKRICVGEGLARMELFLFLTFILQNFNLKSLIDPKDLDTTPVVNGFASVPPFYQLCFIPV
Structure (SMILES),"activity, negative = inhibition",AC50
CCCCN(C)CCCNC(=O)c1ccc(N2CCCC2=O)cc1,15.5%,
Cc1ccccc1C1C(C#N)=C2N=C(N)c3c(sc4c3CCCCC4)N2C2=C1C(=O)CC(C)(C)C2 (configuration not stated),,6.31 µM (active)
CN1CCN2c3ncccc3Cc3ccccc3C2C1 (configuration not stated),,0.0501 µM (active)
Cc1cc(C)nc(Nc2ncc(O)n2-c2ccccc2)n1,-17%,
CCCCN=c1sc(C(=O)OC)cc(=O)n1CCCC,,2.24 µM (active)
O=C(O)CCCSc1ccccc1,31.6% [at 11.4 µM],
COc1cc2c(cc1NC(=O)c1cc(-c3cccnc3)nc3ccc(C)cc13)oc1ccccc12,,3.55 µM (active)
O=C(c1ccc2c(c1)OCCO2)C1CCN(S(=O)(=O)c2ccccc2F)CC1,,3.16 µM (active)
O=C(Cc1ccc(Br)cc1)OCC(=O)c1ccc2c(c1)OCCO2,,15.8 µM (active)
O=C(O)C[C@H]1OCC=C2C[N@@+]3([O-])CC[C@]45c6ccccc6N[C@@H]4[C@@H]1[C@H]2C[C@H]53,13.9% [at 11.4 µM],
O=C(Oc1ccccc1)N1CCC2(CCCN(c3cccc(-c4ccccc4)c3)C2)CC1,-3.32%,
N#C[C@H](c1ccccc1)N1CCCN([C@@H](C#N)c2ccccc2)C1c1ccccc1O (some centres not stated),,0.251 µM (active)
CCN(CC)CCOC(=O)C1(c2ccc([N+](=O)[O-])cc2)CCCC1,-32.9%,
CCC(=O)n1nc(-c2ccc(OC)cc2)nc1N,,10 µM (active)
CCOc1ccc(-n2c(SCC(=O)Nc3ccccc3C)n[nH]c2=O)cc1,,5.62 µM (active)
C=C(NC(=O)C(=C)NC(=O)c1csc(C2=N[C@@H]3c4csc(n4)[C@@H]4NC(=O)c5csc(n5)[C@@H]([C@](C)(O)[C@H](C)O)NC(=O)[C@@H]5CSC(=N5)/C(=C/C)NC(=O)[C@@H]([C@H](C)O)NC(=O)c5csc(n5)[C@]3(CC2)NC(=O)[C@@H](C)NC(=O)C(=C)NC(=O)[C@@H](C)NC(=O)[C@@H]([C@@H](C)CC)N[C@H]2C=Cc3c([C@H](C)O)cc(nc3[C@@H]2O)C(=O)O[C@H]4C)n1)C(N)=O,15.8% [at 25.6 µM],
COc1ccccc1OCC(=O)NNC(=O)c1cnccn1,-6.18%,
CSC1=N/C(=C\c2ccc(Br)o2)C(=O)S1,,10 µM (active)
COc1ccccc1NC(=O)C(C/C=C(\C)Cl)C(C)=O (configuration not stated),,3.55 µM (active)
C=C[C@@]1(C)CC(=O)[C@@]2(O)[C@@]3(C)[C@H](O)CCC(C)(C)[C@@H]3[C@H](O)[C@H](OC(C)=O)[C@]2(C)O1,-17.4%,
CCc1cccc2c(-c3ccccc3)c3c(nc12)OCC3,,7.94 µM (active)
CN(c1ccc(C(=O)NCC2CCCO2)cc1)S(=O)(=O)c1ccccc1 (configuration not stated),-9.95%,

Structure (SMILES),"activity, negative = inhibition",AC50
CN(C)c1ncnc2ccc(-c3ccccc3C#N)cc12,-19.8%,
COC(=O)[C@@H]1CC[C@H](C)[C@@H](c2ccc(C)cc2)N1C(=O)c1ccc(/C=N\OCC[C@@H]2C=C[C@H](OC(C)=O)[C@H](COC(C)=O)O2)cc1,-15.5% [at 11.4 µM],
O=C(CCCN1CCC(O)(c2ccc(Br)cc2)CC1)c1ccc(F)cc1,-4.38% [at 25.6 µM],
O=[N+]([O-])c1ccc(C=Nc2ccc(Cl)cc2Cl)s1,,7.08 µM (active)
Cc1noc(C)c1-c1cncnc1N(C)Cc1ccco1,,2.51 µM (active)
CC(C(=O)Nc1cccnc1)N1C(=O)C2C3C=CC(C3)C2C1=O (configuration not stated),18.2%,
CCn1c(-c2ccccc2Cl)nn(CC(=O)Nc2cc(Cl)ccc2Cl)c1=S,,1.78 µM (active)
Cc1cc(C(C#N)c2cccc(Cl)c2)n2ncnc2n1 (configuration not stated),,28.2 µM (active)
O=C1CC(c2ccccc2)Cc2nc(N3CCc4ccccc4C3)ncc21 (configuration not stated),,3.98 µM (active)
COC(=O)N1CCC2(CCN(Cc3cc(C(F)(F)F)cc(C(F)(F)F)c3)CC2)CC1,-39%,
C[n+]1cc(-c2ccccc2)n2c1CCCCC2,-27%,
CCNc1ncc2ncc(=O)n(C[C@H]3CCCO3)c2n1,13.9%,
COCCn1c(=O)c(-c2cc(F)cc(F)c2)nc2cnc(N(C)C)nc21,38.8%,
O=C(O)/C=C\C(=O)Nc1ccc2c(c1)-c1ccccc1C2,-24.1% [at 11.4 µM],
O=C(Cc1ccc(Br)cc1)Nc1ccccc1Sc1ccccc1,,0.178 µM (active)
O=C1c2ccccc2C(=O)N1CC1c2ccccc2CCN1S(=O)(=O)c1ccccc1 (configuration not stated),,2 µM (active)
Cc1cnc(CNc2ncncc2-c2ccc3c(c2)OCO3)cn1,-31.6%,
CCNc1ncc2nc(-c3ccc(OC)cc3)c(=O)n(Cc3ccc(F)cc3)c2n1,5.68%,
Cc1cccc(NC(=O)CC2Nc3cccc4cccc(c34)NC2=O)c1 (configuration not stated),,2.24 µM (active)
Nc1nc(Sc2ccc([N+](=O)[O-])c3nonc23)c2[nH]cnc2n1,,1.58 µM (active)
c1cncc(-c2ccc3ncnc(NCCN4CCOCC4)c3c2)c1,13.4%,
CCNc1ncc2nc(C)c(=O)n(C[C@H]3CCCO3)c2n1,4.63%,

Structure (SMILES),"activity, negative = inhibition",AC50
CSCC[C@@H]1NC(=O)C/C=C\[C@@H](C)COC(=O)[C@H](C)COC1=O,-10.8% [at 11.4 µM],
COC(=O)Cn1cnc(=O)c(C#N)c1/C=C/N(C)C,-16.4%,
c1cc2c(cc1C1CCCCC1)c1c3n2CCN[C@H]3CCC1,,1 µM (active)
O=S(=O)(O)[C@@H](c1ccccc1)[C@@H](O)c1ccccc1,3.73% [at 11.4 µM],
Cc1nc(SCC(=O)c2ccc(F)cc2)c([N+](=O)[O-])[nH]1,,8.91 µM (active)
COc1cc(-c2nc3ccccn3c2/N=C/c2ccccc2)ccc1O,,10 µM (active)
COc1ccccc1NC(=O)CC1COc2ccccc2O1 (configuration not stated),,7.08 µM (active)
CCCCN(CC)S(=O)(=O)c1ccc(C(=O)Nc2nnc(CSC)o2)cc1,-8.71%,
Cc1cc(O)c(C(C)C)cc1NC(=O)Nc1cccc2ccccc12,,0.0501 µM (active)
NCCCNCCCCNCCCN,,7.94 µM (active)
CN(C)S(=O)(=O)c1ccc(NC(=O)COC(=O)c2ccccn2)cc1,-16%,
CC(=O)c1cc(CC=C(C)C)c(O)cc1O,,2.82 µM (active)
CCc1nc(SCC(=O)NNC(=O)C2CCCCC2)c2ccccc2n1,4.97%,
O=C(c1csnn1)N1CCC2(CCN(Cc3nccs3)CC2)CC1,5.37%,
N[C@@H](Cc1c[nH]c2ccc([N+](=O)[O-])cc12)C(=O)O,34.9% [at 11.4 µM],
CO/N=C\c1ccc(C(=O)N2[C@H](c3ccc(C)cc3)[C@@H](C)CC[C@H]2C(=O)OC)cc1,-39.6% [at 11.4 µM],
CCN1C(=O)[C@H]2[C@@H]3[C@H](O)C=CC(=O)[C@H]3CC[C@H]2C1=O,-2.48% [at 11.4 µM],
Cc1noc(N)c1C(=O)Nc1ccc(F)cc1,-25.6%,
O=C(O)CSc1cc(-c2ccccc2)nc2ccccc12,1.28% [at 11.4 µM],
Cc1ccc(S(=O)(=O)ON=C2CCN(S(=O)(=O)c3ccccc3)CC2)cc1,-29%,
Cc1ccc2c(c1)C(=O)[C@@]1(O)CCN(c3ccccc3)C1=N2,,7.94 µM (active)
CCC/C=C(\CCC)C(NC(=O)Oc1ccc(F)cc1)c1ccc(C(=O)OC)cc1 (configuration not stated),-17.8%,

Structure (SMILES),"activity, negative = inhibition",AC50
C[C@H]1COC(=O)[C@H](Cc2ccccc2)NC(=O)[C@@H](C)COC(=O)[C@H](Cc2ccccc2)NC1=O,-17.3% [at 11.4 µM],
Cc1ccc(NC(=O)Nc2nc(-c3ccc(C)s3)cs2)cc1,,6.31 µM (active)
O=C1CC[C@H](NC(=O)c2ccccc2)C(=O)N1,28.7% [at 11.4 µM],
O=C1C(Cl)=C(Nc2ccc(S(=O)(=O)Nc3ccccn3)cc2)C(=O)c2ccccc21,,0.794 µM (active)
NC(=O)C1(N2CCCCC2)CCN(C(=S)Nc2ccc(Cl)cc2)CC1,,3.16 µM (active)
CC(C)CNC(=O)c1ccc(COc2ccc(Cl)cc2Cl)o1,,10 µM (active)
Cc1ccc2nc(NC(=O)COC(=O)c3ccc(Br)o3)sc2c1,,8.91 µM (active)
COc1cccc(-c2nccc(NCc3cnc(C)cn3)n2)c1,,inactive
CN(C)c1nc(-c2cccnc2)nc2ccccc12,-40.7%,
Cc1cc(=O)oc2cc(O)ccc12,37.5% [at 25.6 µM],
CS(=O)(=O)c1ccccc1-c1nc(-c2cc(C(F)(F)F)cc(C(F)(F)F)c2)no1,-26.9%,
COc1ccccc1/C=N/NC(=O)CC(=O)Nc1ccc(Cl)c(Cl)c1,,11.2 µM (active)
C=CCn1cc(Cl)c(=O)n(CC=C)c1=O,-27.6%,
COc1ccc(NC(=O)C23CC4CC(C2)CC(n2cnc(Br)n2)(C4)C3)c(C)c1,-20.6%,
C[C@H](CN(C)C)C(=O)c1ccccc1C(=O)O,12.3% [at 11.4 µM],
CCC(C)N1C(=O)S/C(=C/c2ccc(Sc3nc4ccccc4[nH]3)o2)C1=O (configuration not stated),,1.12 µM (active)
COn1c(-c2ccccc2)nc2c1CCc1nonc1-2,,15.8 µM (active)
Cc1[nH]n2c(=O)c(C#N)c(-c3ccccc3)nc2c1-c1ccccc1,0.116%,
CC1CCN(c2ccccc2NC(=S)NC(=O)c2cccs2)CC1,,8.91 µM (active)
Cc1ccc(NC(=O)CCSc2nnc3ccccn23)cc1,,0.794 µM (active)
O=C(CN1C(=O)c2ccccc2C1=O)NCC(=O)OCC(=O)c1ccc(Br)cc1,-8.2%,

# From PubChem BioAssay AID1851 (National Center for Advancing Translational Sciences (NCATS), 2009)
